High-throughput results from PubChem BioAssay.
An excerpt weighted towards active compounds, which were near 2.3% of everything screened.
CHRM1 antagonist: human CHRM1 antagonism; AID 588852; P11229; hit rate 1.3% among 360,000; inhibition, % at 3 µM; CHO-K1 hM1, Fluo-8 calcium fluorescence, ACh EC80 antagonist;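 active means percent inhibition above its own plate's cutoff, namely the mean of that plate's compound wells plus 3 SD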;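 further: peak over basal fluorescence ratio during 140 s after agonist addition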
Target sequence (P11229 whole entry, looked up): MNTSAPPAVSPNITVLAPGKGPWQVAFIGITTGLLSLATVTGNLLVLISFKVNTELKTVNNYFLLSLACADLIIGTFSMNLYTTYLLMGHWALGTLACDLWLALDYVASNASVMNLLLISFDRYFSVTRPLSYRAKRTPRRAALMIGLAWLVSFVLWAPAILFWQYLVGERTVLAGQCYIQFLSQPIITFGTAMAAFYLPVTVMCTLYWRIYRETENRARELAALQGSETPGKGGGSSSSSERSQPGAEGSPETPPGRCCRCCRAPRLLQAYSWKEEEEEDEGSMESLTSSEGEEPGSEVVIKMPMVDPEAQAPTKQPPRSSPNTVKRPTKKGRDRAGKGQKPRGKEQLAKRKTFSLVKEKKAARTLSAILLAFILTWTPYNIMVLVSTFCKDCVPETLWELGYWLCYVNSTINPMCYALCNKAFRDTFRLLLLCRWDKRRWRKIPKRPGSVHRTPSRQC
CHO-K1 Ca antag: nonselective inhibitor or artifact in parental CHO-K1 cells. AID 602250. inhibition, % at 3 µM. ATP-induced calcium, Fluo-8 fluorescence. hit rate 0.6% among 360,000;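 active means inhibition above a per-plate cutoff, the plate's mean sample inhibition plus 3 SD, cut at about 24% in these data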
M1 ag: agonists of human M1 muscarinic receptor; AID 588814; hit rate 0.33% among 360,000; CHO-K1 hM1, Fluo-8 calcium fluorescence, agonist mode; 0% DMSO, 100% acetylcholine EC100; activation, % at 3 µM; P11229;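 active means activation above the run's mean compound activation plus 3 SD, cut at about 16% in these data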;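 further: peak over basal fluorescence ratio within a 140 s kinetic read after compound addition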
CHRM1 PAM: human CHRM1 positive allosteric modulation; P11229; CHO-K1 hM1, Fluo-8 calcium fluorescence, ACh EC20; 0% = ACh EC20, 100% = maximal ACh; activation, % at 3 µM; hit rate 0.088% among 360,000; in the data active means activation above about 19%, passing the limit was not always enough
CHO-K1 Ca PAM: M1 PAM counterscreen hit in parental CHO-K1 cells; activation, % at 3 µM; hit rate 0.02% among 360,000; ATP EC20, Fluo-8 calcium fluorescence; 0% at ATP EC20, 100% at ATP max; AID 602247;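 active means activation above the run cutoff, the mean activation of all test compounds plus 3 SD, cut at about 40% in these data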;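 further: peak over basal fluorescence ratio in a 140 s read after ATP addition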
CHO-K1 Ca ag: counter-screen for M1 agonists: effect in parental CHO-K1 cells; Fluo-8 calcium fluorescence; scaled to maximal ATP response, vehicle zero; hit rate 0.48% among 360,000; activation, % at 3 µM; AID 602248; in the data active means activation above about 15%;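 further: untransfected CHO-K1 host cells lacking M1 receptor as counterscreen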
Numbers stand for hits; . = inactive.

SMILES	CHRM1 antagonist	CHO-K1 Ca antag	M1 ag	CHRM1 PAM	CHO-K1 Ca PAM	CHO-K1 Ca ag
O=C(Nc1ccc(Cl)c(Cl)c1)OCc1cccnc1	33	27	.	.	.	.
CC(=O)N1CCN(CC(C)(C)NS(=O)(=O)c2ccccc2)CC1	.	.	.	.	.	.
CC(C)CCN1CCN(Cc2cccc(C(F)(F)F)c2)CC1CCO (configuration not stated)	.	.	.	.	.	.
CN(C)C=Nc1nonc1-c1ccccc1	.	.	.	.	.	.
CCOc1ccc(NC(=O)c2ccc3c(c2)CCN3S(C)(=O)=O)cc1	.	.	.	.	.	.
CCOC(=O)C1(C)CCCN(C(=O)CCc2ccccc2)C1 (configuration not stated)	.	.	.	.	.	.
CCN(c1ccccc1)S(=O)(=O)c1cccc(C(=O)NCC(c2cccs2)N(C)C)c1 (configuration not stated)	52	.	.	.	.	.
CCN1CCN(S(=O)(=O)c2cc(OC)ccc2OC)CC1	.	.	.	.	.	.
O=C(NN1C(=O)NC2(CCCCC2)C1=O)c1cc2cc(Cl)ccc2o1	.	.	.	.	.	.
O=C1NC(Cc2c[nH]c3ccccc23)C(=O)N1Cc1ccccc1 (configuration not stated)	.	.	.	.	.	.
C=CC(O)(C#CCN(CC)CC)c1ccccc1 (configuration not stated)	37.9	.	.	.	.	.
COc1ccccc1C(CNC(=O)c1cccc(S(=O)(=O)Nc2ccc(F)cc2)c1)N1CCCC1 (configuration not stated)	100.6	.	.	.	.	.
CC(C)(Oc1ccc(Cl)cc1)C(=O)OCC(=O)NCCc1ccccc1	.	.	.	.	.	.
O=C(COc1ccccc1C(=O)O)Nc1nc2ccc([N+](=O)[O-])cc2s1	26.4	.	.	.	.	.
COc1ccccc1-c1ccc(/C=C2\C=CC(=O)O2)o1	.	.	27.0	.	.	28.0
COCC(=O)N1CCC(n2nccc2NC(=O)CCOc2ccccc2)CC1	.	.	.	.	.	.
CC1CCCN(CCCNC(=O)C2CCC(CNS(=O)(=O)c3cccc4nsnc34)CC2)C1 (configuration not stated)	45.0	.	.	.	.	.
Cc1nc2ccccc2c(=O)n1/N=C/c1cn[nH]c1-c1ccccc1	.	.	.	.	.	.
O=C(O)c1ccc(N/N=C/C=C/c2ccc([N+](=O)[O-])o2)cc1	36	.	27	.	.	.
O=C(NCc1ccccc1Cl)c1ccc2c(=O)n(CCCN3CCCC3=O)c(=S)[nH]c2c1	.	30	.	.	.	.
COc1ccc(C(=O)N/N=C/c2sc3ccccc3c2O)cc1	.	.	.	.	.	.
CC1(C)[C@H]2CC=C(CN3CCC(N4CCC(C(=O)N5CCCC5)CC4)CC3)[C@@H]1C2	62	.	.	.	.	.
O=C(NCCC(=O)N1CCN(c2ccc(F)cc2)CC1)c1ccco1	.	.	.	.	.	.
COc1cccc(/C=N/NC(=O)c2ccoc2C)c1	.	.	.	.	.	.
COc1ccc(C(C2C(=O)CC(C)(C)CC2=O)C2C(=O)CC(C)(C)CC2=O)cc1	.	.	.	.	.	19
SMILES	CHRM1 antagonist	CHO-K1 Ca antag	M1 ag	CHRM1 PAM	CHO-K1 Ca PAM	CHO-K1 Ca ag
COc1cccc(S(=O)(=O)Nc2cccc(C(=O)N3CCCC3)c2)c1	.	.	.	.	.	.
C[C@@H]1CN(S(=O)C(C)(C)C)[C@H](CCO)/C1=C\CCO (some centres not stated)	.	.	.	.	.	.
Cn1c(=O)c2c(nc3n2CC(O)CN3c2ccc(O)cc2)n(C)c1=O (configuration not stated)	.	.	.	.	.	.
O=C(C1=C[C@H](C2CC2)C[C@H](OCCCCO)O1)N1CCOCC1	.	.	.	.	.	.
CCn1c(=O)n(CC(=O)Nc2ccc(F)cc2)c(=O)c2ccccc21	.	29.1	.	.	.	.
O=C(Cn1cc(Cl)ccc1=O)c1ccc(Cl)cc1	.	24.1	.	.	.	.
CCN=C1S/C(=C\c2ccc(N3CCOCC3)cc2C)C(=O)N1CC	.	.	.	.	.	.
Cc1cc(Nc2ccccc2)nc(NCc2ccccc2)n1	.	27.1	.	.	.	.
CC(Sc1nnc(-c2cccs2)n1-c1ccccc1)C(=O)NCc1ccc2c(c1)OCO2 (configuration not stated)	.	24.0	.	.	.	.
Cc1cc(C)cc(NS(=O)(=O)c2c(C)[nH]c(=O)[nH]c2=O)c1	.	27	.	.	.	.
C[N+](C)(C)CCCCCC[N+](C)(C)C	.	.	.	.	.	.
COc1cccc(C(=O)NNC(=O)c2sccc2-n2cccc2)c1	.	.	.	.	.	18
CC1CCCC(C)N1CCCNC(=O)c1ccc2c(c1)NC(=O)c1ccccc1S2 (configuration not stated)	84	.	.	.	.	.
CC(CCc1ccccc1)NC(=O)COC(=O)c1ccccc1O (configuration not stated)	.	.	.	.	.	16
CCCC(=O)NC(=S)Nc1ccc(S(=O)(=O)Nc2ccc(OCC)cc2)cc1	.	.	27.8	.	.	26.9
CCSc1nnc(NC(=O)C(NC(=O)c2ccc(Cl)cc2)C(C)C)s1 (configuration not stated)	.	.	.	.	.	.
CC(C)C(O)(C#CCN1CCCCC1)C(C)C	64	.	.	.	.	.
CCOc1ccccc1CN1CCN(Cc2ccc(C)o2)CC1CCO (configuration not stated)	.	.	.	.	.	.
Nc1nc(SCC(=O)O)[nH]c(=O)c1NC(=O)c1ccccc1F	.	.	.	.	.	.
CC(C)Oc1cccc(-c2cc(C(=O)N3CCN(c4ncccn4)CC3)c3ccccc3n2)c1	27	.	.	.	.	.
O=C(Nc1ccc2c(c1)OCO2)Nc1ccc(F)cc1F	.	.	.	.	.	.
CC12CC3CC(C)(C1)CC(C(=O)N1CCN(C(=O)c4ccco4)CC1)(C3)C2	.	.	.	.	.	.
CC1CCN(C(=O)C2CCN(c3nnc(-n4cccc4)s3)CC2)CC1	.	56.8	.	.	.	.
Cc1cccc(S(=O)(=O)NC(=O)C2(C)CCN2C(=O)c2ccc(C3CCCCC3)cc2)c1 (configuration not stated)	.	.	.	.	.	.
COc1ccc(O)c(C(=O)c2coc(=N)c(C(=O)Nc3ccc(SC(F)F)cc3)c2)c1	.	.	.	.	.	17
CCOc1ccccc1NC(=S)N1CCC(NC(=O)C(C)(C)C)CC1	.	.	.	.	.	.
